An excerpt weighted towards active compounds, which were near 11% of everything screened.
ALDH1A1 inh: qHTS Assay for Inhibitors of Aldehyde Dehydrogenase 1 (ALDH1A1) | Potency, µM (doses to about 75.3 µM), actives largely listed as inhibitors | Aldehyde dehydrogenase 1A1 (Homo sapiens), P00352 | Purified ALDH1A1, NADH fluorescence, propionaldehyde substrate | hit rate 7.3% among 220,000; active = well fitted inhibition curve with a large enough effect, not every such curve was filed as active; inconclusive = small, poorly fitted or top-dose-only effect, or another doubt; inactive = no such curve, though single readings can be large or run the other way
IMPase inh: qHTS Assay for Identifying the Cell-Membrane Permeable IMPase Inhibitors. Inositol monophosphatase 1 (Rattus norvegicus), P97697. CHO-M1 cells, IP1 accumulation, HTRF TR-FRET ratio. inhibition (IP1 accumulation), % at 46.1 µM. 120,000 tested, under 10 active; active = well fitted curve in the direction sought with a large enough effect in the signal ratio, not every such curve was filed as active; inconclusive = small, poorly fitted or top-dose-only effect, or a change in a side signal; inactive = no such curve, though single readings can be large or run the other way; the % refers to the signal ratio;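 also: cells stimulated with carbachol in lithium chloride buffer; higher means more IMPase inhibition seen as more IP1 and lower FRET ratio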
Target sequence (P97697 whole entry, looked up): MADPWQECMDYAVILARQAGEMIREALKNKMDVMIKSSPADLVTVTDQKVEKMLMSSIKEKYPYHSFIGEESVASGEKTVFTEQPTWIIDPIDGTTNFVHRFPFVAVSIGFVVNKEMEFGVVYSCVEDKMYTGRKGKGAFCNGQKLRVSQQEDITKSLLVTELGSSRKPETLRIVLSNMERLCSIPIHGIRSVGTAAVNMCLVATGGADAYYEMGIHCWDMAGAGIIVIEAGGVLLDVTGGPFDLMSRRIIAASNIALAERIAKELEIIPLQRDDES
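CHO-M1 cells (CHO stably expressing M1 receptor), compound up to 46 uM final, stimulated with carbachol (50 uM as added) in buffer with 50mM LiCl, pH 7.4, 30 min at 37C. Cytosolic IP1 read by TR-FRET; AC50 from Hill fits.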
HPGD inh: qHTS Assay for Inhibitors of HPGD (15-Hydroxyprostaglandin Dehydrogenase); Potency, µM, most hits filed as inhibitors; 15-hydroxyprostaglandin dehydrogenase [NAD(+)] (Homo sapiens), P15428; AID 894, 2007; hit rate 4.3% among 150,000; purified HPGD, NADH fluorescence kinetic, PGE2 substrate; active = well fitted inhibition curve with a large enough effect, not every such curve was filed as active; inconclusive = small, poorly fitted or top-dose-only effect, or another doubt; inactive = no such curve, though single readings can be large or run the other way
Target sequence (P15428 whole entry, looked up): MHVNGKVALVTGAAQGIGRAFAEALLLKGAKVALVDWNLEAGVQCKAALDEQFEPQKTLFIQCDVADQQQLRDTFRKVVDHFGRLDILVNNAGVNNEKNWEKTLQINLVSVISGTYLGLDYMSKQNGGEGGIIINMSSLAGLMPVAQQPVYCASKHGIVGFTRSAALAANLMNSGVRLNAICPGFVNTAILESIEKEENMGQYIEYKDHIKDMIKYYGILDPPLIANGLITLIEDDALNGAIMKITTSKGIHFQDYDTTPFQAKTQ
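20 nM HPGD preincubated 15 min at room temperature with compound in 50 mM Tris-HCl pH 8, 0.01% Tween 20. Started with 1 mM NAD+ and 30 uM prostaglandin E2; NADH fluorescence (360/450 nm) read 5 times over 30-s intervals, last minus first.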
12-hLO inh: qHTS Assay for Inhibitors of 12-hLO (12-human lipoxygenase); Polyunsaturated fatty acid lipoxygenase ALOX12 (Homo sapiens), P18054; purified 12-hLO, xylenol orange hydroperoxide absorbance; Potency, µM (highest dose often 57.1 µM), actives largely listed as inhibitors; hit rate 0.12% among 150,000; AID 1452, 2008; also: nearly all actives have a fitted effect of over 55% in size
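Hydroperoxide formation by human 12-lipoxygenase from 40 uM arachidonic acid was followed colorimetrically via ferric-xylenol orange complex, using the 573/405 nm absorbance ratio. Enzyme concentration was 150 nM, with 30 min reaction at room temperature.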
PNC assembly inh: High Content Assay for Compounds that inhibit the Assembly of the Perinucleolar Compartment | hit rate 3.1% among 140,000 | activity change (PNC), negative = inhibition, % at 10 µM | PC3M PTB-GFP, PNC prevalence imaging, 16 h; stronger effect = lower value;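 active = readout at or below -70, meaning at least 70% loss of cells showing the perinucleolar compartment, a nuclear body marking cancer cells; inconclusive = readout between -30 and a set limit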
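PC3M cells stably expressing PTB-GFP, 750–1000 cells/well, treated 16 h at 37 °C with compound (23 nl of library stock), in duplicate. After paraformaldehyde fixation and Hoechst stain, imaged at 20x; PNC prevalence scored by image analysis.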
IMPase Li cell: qHTS Assay for Identifying the Cell-Membrane Permeable IMPase Inhibitors: Potentiation with Lithium. CHO-M1 cells, IP1 TR-FRET (IP-One), carbachol + lithium. Potency, µM (titrated, usually from 59.4 µM), actives largely listed as inhibitors. hit rate 0.35% among 210,000;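 also: IP1 builds up when IMPase is blocked and the TR-FRET signal falls; nearly all actives have a fitted effect of over 50% in size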
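IP1 accumulation measured by competitive TR-FRET in lysed CHO-M1 cells after 30 min compound exposure at 37C, with a small lithium addition to potentiate weak responses. Hill-equation AC50 from ratio and donor-channel data.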
Of the large screens only hits and unclear results are named; the others gave an inactive call; ! = a repeat was not active. Unless noted, calls follow the shape of the dose curve; as a rule, active = well fitted curve in the direction sought with a large enough effect; inconclusive = small, poorly fitted or top-dose-only effect, or another doubt; inactive = no such curve, though single readings can be large; an effect the other way counts as inactive or inconclusive.

O=C(NC1CCCC1)C(c1ccncc1)N(Cc1cccs1)C(=O)c1csnn1 (centres undefined)	ALDH1A1 inh 3.55µM
COc1ccc(NC(=S)Nc2ccccc2OC)c(OC)c1	ALDH1A1 inh 25µM (no result: IMPase inh, HPGD inh, 12-hLO inh, PNC assembly inh)
C/C=C1\C(=O)C[C@H]2[C@@H]3CCC4=CC(=O)CC[C@]4(C)[C@H]3CC[C@]12C	ALDH1A1 inh inconclusive (no result: IMPase inh, PNC assembly inh)
COc1ccc(CCNC(=O)C2CCC(CNS(=O)(=O)c3ccccc3)CC2)cc1OC (centres undefined)	ALDH1A1 inh 0.631µM (no result: IMPase inh, HPGD inh, 12-hLO inh, PNC assembly inh)
CCOC(=O)c1sc(=S)n(C)c1N	PNC assembly inh inconclusive
Cc1ccc2c(c1)Sc1ccccc1CC2=O	ALDH1A1 inh 18µM, HPGD inh 25µM
COc1ccc(-c2nc3ccccc3c(=O)n2CCCn2ccnc2)cc1	ALDH1A1 inh 14µM, PNC assembly inh inconclusive
CC(=O)OCC1OC(C#Cc2ccc(Cl)cc2)C=CC1OC(C)=O (centres undefined)	none (no result: IMPase inh, HPGD inh, 12-hLO inh, PNC assembly inh, IMPase Li cell)
CC(=O)N1CCc2cc(C(=O)CN3CCN(c4cccc(Cl)c4)CC3)ccc21	ALDH1A1 inh 6.31µM
COc1ccc(CCNC(=S)Nc2ccccc2C)cc1	none
O=c1c2ccccc2[nH]c(=S)n1Cc1ccc2c(c1)OCO2	IMPase Li cell inconclusive (no result: IMPase inh, HPGD inh, 12-hLO inh, PNC assembly inh)
CN(Cc1ccc(Cl)cc1)C(=O)CCl	ALDH1A1 inh 0.501µM (no result: IMPase inh, HPGD inh, 12-hLO inh, PNC assembly inh)
COc1ncc2nc(-c3ccc(F)cc3)c(=O)n(C3CC3)c2n1	ALDH1A1 inh inconclusive (no result: IMPase inh, HPGD inh, 12-hLO inh, PNC assembly inh)
O=C(Oc1cccccc1=O)c1ccccc1	none (no result: IMPase inh, HPGD inh, 12-hLO inh, PNC assembly inh)
O=C(C[C@@H](C(=O)O)N1CCOCC1)c1ccccc1	none (no result: IMPase inh, PNC assembly inh)
O=C(CCl)N1N=C(c2cccs2)CC1c1ccco1 (centres undefined)	ALDH1A1 inh 0.45µM (no result: IMPase inh, HPGD inh, 12-hLO inh, PNC assembly inh)
COc1ncc2nc(-c3ccccc3)c(=O)n(C)c2n1	ALDH1A1 inh inconclusive (no result: IMPase inh, HPGD inh, 12-hLO inh, PNC assembly inh)
Fc1ccc(NC(=S)Nc2cccnc2)cc1Cl	ALDH1A1 inh 28µM (no result: IMPase inh, HPGD inh, 12-hLO inh, PNC assembly inh)
CCOc1cc(NC(=S)Nc2ccccc2OC)c(OCC)cc1NC(=O)c1ccccc1C	ALDH1A1 inh inconclusive, HPGD inh inconclusive, 12-hLO inh inconclusive, PNC assembly inh -109
Cc1c(C)[n+](=O)c(-c2ccc(F)cc2)c(C)n1[O-]	PNC assembly inh inconclusive
CCOC(=O)c1sc(=S)n(-c2ccc(C)cc2)c1N	ALDH1A1 inh 14µM (no result: IMPase inh, HPGD inh, 12-hLO inh, PNC assembly inh)
CCOc1ccc(-n2c(N)c(C(=O)N3CCN(C)CC3)sc2=S)cc1	none (no result: IMPase inh, HPGD inh, 12-hLO inh, PNC assembly inh)
Cc1ccc2nc(N3CCN(c4ccccc4F)CC3)c(C=O)c(=O)n2c1	ALDH1A1 inh inconclusive (no result: IMPase inh, HPGD inh, 12-hLO inh, PNC assembly inh)
CCN(CC)S(=O)(=O)c1cc(NS(=O)(=O)c2c(Cl)cccc2Cl)ccc1C	ALDH1A1 inh inconclusive (no result: IMPase inh)
S=C(NCCc1ccccc1)Nc1ccccn1	ALDH1A1 inh 3.2µM, 12-hLO inh inconclusive (no result: IMPase inh)
O=C(Oc1ccccc1)c1ccc2nsnc2c1	ALDH1A1 inh 4µM
O=C(NCc1ccc2c(c1)OCO2)O[C@@H]1C(=O)c2cc(Br)ccc2O[C@H]1c1ccc2c(c1)OCO2	none (no result: IMPase inh, 12-hLO inh, PNC assembly inh)
Cc1nn(-c2ccccc2)c(C)c1/C=C1\C(=O)N(C)C(=S)N1C	none (no result: IMPase inh, HPGD inh, 12-hLO inh, PNC assembly inh)
COc1ccc(OCC(O)CNS(=O)(=O)c2cccc(Cl)c2)cc1 (centres undefined)	ALDH1A1 inh 10µM (no result: IMPase inh, HPGD inh, 12-hLO inh, PNC assembly inh, IMPase Li cell)
COc1cc2[nH]c(=S)n(C3CC3)c(=O)c2cc1OC	ALDH1A1 inh 28.2µM (no result: IMPase inh, HPGD inh, 12-hLO inh, PNC assembly inh)
O=C(Cc1cc(=O)[nH][nH]1)N/N=C/c1c(Cl)cccc1Cl	ALDH1A1 inh 11µM!, HPGD inh 14µM, PNC assembly inh inconclusive
NCCC[C@@H](CC(=O)N[C@@H]1CCCC[C@H]1C(=O)N[C@H](CC(=O)N[C@@H](CCC(=O)O)CC(=O)O)Cc1ccccc1)NC(=O)C[C@H](CO)NC(=O)[C@@H]1CNCC[C@H]1N	none (no result: IMPase inh, PNC assembly inh)
CCOC(OCC)P(=O)(O)CCCNCc1ccc(Cl)c(Cl)c1	none (no result: PNC assembly inh)
CC(C)(C)NC(=O)c1ccc2nsnc2c1	PNC assembly inh -110 (no result: IMPase inh)
Cc1cc(NC(=O)CN2CCOCC2)n(-c2nc3ccccc3s2)n1	ALDH1A1 inh 22µM
O=C(N/N=C/c1ccc(O)cc1)c1cccc(N/N=C/c2ccc(O)cc2)c1	ALDH1A1 inh 22.4µM (no result: IMPase inh, HPGD inh, 12-hLO inh, PNC assembly inh, IMPase Li cell)
O=C(c1cc(C(F)(F)F)cc(C(F)(F)F)c1)N1CCC2(CC1)CN(c1ccccc1)C2	none (no result: IMPase inh, PNC assembly inh)
O=C1CC(C(=O)N(c2cccc(F)c2)C(C(=O)NC2CCCC2)c2ccccn2)CS1 (centres undefined)	ALDH1A1 inh 10µM
O=C(C1CC1)N1CCc2cc(Br)cc(S(=O)(=O)NCCN3CCOCC3)c21	none
CC(=O)N1CCC[C@@]2(CCN(C(c3ccccc3)c3ccccc3)C2)C1	none (no result: IMPase inh, PNC assembly inh)
CCN(C(=O)COC(=O)/C=C/c1cnc2ccccc2n1)c1ccccc1	ALDH1A1 inh inconclusive (no result: IMPase inh, HPGD inh, 12-hLO inh, PNC assembly inh)

Screens: PubChem BioAssay, National Center for Advancing Translational Sciences (NCATS)
